Hit rate of the full screen: of about 2,300 compounds, about 1,400 (61%) were called active. Roughly 7% stayed inconclusive and do not appear here. No rule for the calls is given here. The set was probably picked from earlier hits. These entries were drawn from the full list. Results with a measured potency or affinity are listed apart.
Each compound was assayed against FAD-linked sulfhydryl oxidase ALR (Homo sapiens) (UniProt P55789) (assay: inhibitors of human ALR sulfhydryl oxidase, dose response, biochemical, H2O2 detection, luminescence, cherry-pick (AID 493248)). Details: purified ALR, DTT oxidation, H2O2 HRP-luminol luminescence; at 10 µM (top of the series).
Chain of FAD-linked sulfhydryl oxidase ALR (Homo sapiens) (P55789 whole entry, looked up): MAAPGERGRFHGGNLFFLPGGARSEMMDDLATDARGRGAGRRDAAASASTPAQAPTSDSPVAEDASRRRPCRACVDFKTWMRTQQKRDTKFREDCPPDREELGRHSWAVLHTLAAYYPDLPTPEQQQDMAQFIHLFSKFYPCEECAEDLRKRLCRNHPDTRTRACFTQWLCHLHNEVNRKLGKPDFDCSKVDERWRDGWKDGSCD
`CC1=NN(C(=O)c2ccc(Br)cc2)C(O)(c2ccccc2)C1` (configuration not stated) was tested, and the activity change, negative = inhibition was 286%. `Cc1noc(C)c1S(=O)(=O)N(CC(=O)NCc1ccc2c(c1)OCO2)c1ccc(C(C)C)cc1` gave an activity change, negative = inhibition of 1.03%. For `O=C(NCc1ccc2c(c1)OCO2)C1CC(=O)N(c2ccc(O)cc2)C1` (configuration not stated), the activity change, negative = inhibition was -108%. Compound `O=c1[nH]n(-c2ccc(Cl)cc2)c2ncccc12` has an activity change, negative = inhibition of 291%. `O=C(CCCC(=O)c1ccccc1)Nc1ccc(O)cc1` showed an activity change, negative = inhibition of 182%. With `S=c1[nH]nc(Cc2noc3ccccc23)n1-c1ccc(Cl)cc1` the activity change, negative = inhibition was -49.3%. Work on `COc1ccc(OC)c(/C(C)=N/Nc2ccc(C(=O)O)cc2)c1` yielded an activity change, negative = inhibition of -31.7%. With `COc1ccc(CNc2nc3ccccc3n2CCN2CCCCC2)cc1` the activity change, negative = inhibition was 35.3%. `O=C(O)c1ccc(N(c2ccccc2)c2ccccc2)cc1` showed an activity change, negative = inhibition of -77.1%. Compound `Brc1c(CSc2nnc(-c3ccco3)o2)nc2ccccn12` has an activity change, negative = inhibition of -95.5%. For `CCN(c1ccc(C)c(C)c1)S(=O)(=O)c1ccc2c(c1)CCN2C(=O)CCC(=O)O`, the activity change, negative = inhibition was -9.61%. In the case of `Cc1cc(-c2n[nH]c(=S)o2)c(C)n1-c1ccccc1`, the activity change, negative = inhibition is reported as 19.3%. With `CCc1c(C)[nH]n(-c2ccc(Oc3ccccc3)c(S(=O)(=O)O)c2)c1=O` the activity change, negative = inhibition was -7.16%. `COc1ccc(-c2csc(N(CCCN(C)C)C(=O)c3ccc(F)cc3)n2)cc1` was tested, and the activity change, negative = inhibition was -32.9%. Work on `CS(=O)(=O)N1CCN=C1SCc1cccc(F)c1` yielded an activity change, negative = inhibition of -0.153%. Work on `CCCS(=O)(=O)N1CCN=C1SCc1ccc(F)cc1` yielded an activity change, negative = inhibition of -0.819%. With `S=c1[nH]nc(-c2c[nH]c3ccccc23)o1` the activity change, negative = inhibition was -89%. Compound `CCn1c(-c2cc(OC)c(OC)c(OC)c2)n[nH]c1=S` has an activity change, negative = inhibition of -1.45%. Work on `CCCCCCCCN1[C@@H](CC(=O)O)c2ccc(C(F)(F)F)cc2S1(=O)=O` yielded an activity change, negative = inhibition of -22.2%. `COc1cccc2c3c(c(=O)[nH]c12)CCC(C)(C)O3` showed an activity change, negative = inhibition of -20.3%. In the case of `CCn1c(SCc2nc3sc(C(=O)O)c(C)c3c(=O)[nH]2)nc2ccccc21`, the activity change, negative = inhibition is reported as -10.8%. `Cc1ccsc1C=Nc1ccc(O)cc1` was tested, and the activity change, negative = inhibition was -98%. `Nc1ccc(Oc2cc(N)cc(Oc3ccccc3)c2)cc1` showed an activity change, negative = inhibition of 29.7%. In the case of `Cc1cccc(Oc2ccc(N)cc2)c1`, the activity change, negative = inhibition is reported as -1.09%. Work on `CNc1nn(-c2cccc(Cl)c2)nc1N` yielded an activity change, negative = inhibition of -9.08%. `c1ccc(-c2cnc(CN3CCN(c4ccccc4)CC3)o2)cc1` gave an activity change, negative = inhibition of -44.8%. Compound `COc1cccc(/C=N/n2c(-c3n[nH]c4c3CCC4)n[nH]c2=S)c1O` has an activity change, negative = inhibition of -33.1%. Work on `CCCC(C)NC(=O)Cc1ccc(Br)cc1` (configuration not stated) yielded an activity change, negative = inhibition of 60.9%. `CCCN1CCC(=O)N([C@H](CSc2ccc(OC)cc2)c2ccccc2)CC1` gave an activity change, negative = inhibition of 1.83%. `O=S1(=O)N=C(Nc2ccc(O)cc2)c2ccccc21` was tested, and the activity change, negative = inhibition was 176%. For `Cc1ccc(-c2c(C(=O)O)c(C(=O)O)c3n2CSC3)cc1`, the activity change, negative = inhibition was -43.7%. `Cc1n[nH]c(=S)n1/N=C/c1ccccc1` was tested, and the activity change, negative = inhibition was -93.3%. `S=c1[nH]nc(-c2ccco2)n1/N=C/c1ccccc1` showed an activity change, negative = inhibition of 0.752%. `Cc1cc(C(=O)NC2CCCc3c2cnn3-c2ccc(C)c(C)c2)no1` (configuration not stated) showed an activity change, negative = inhibition of -8.68%. `O=c1[nH]c(/C=C\c2ccccc2F)nc(O)c1[N+](=O)[O-]` gave an activity change, negative = inhibition of -17.7%. `O=C(CNS(=O)(=O)c1ccccc1)N/N=C/c1ccc(O)cc1` showed an activity change, negative = inhibition of -113%. With `CC1CC(C)CN(C(=O)c2ccc(-c3ccc([N+](=O)[O-])cc3)o2)C1` (configuration not stated) the activity change, negative = inhibition was -37.5%. `Cc1nc2cccc(C(=O)Oc3ccc([N+](=O)[O-])cc3)c2o1` showed an activity change, negative = inhibition of -34.6%. For `O=C(NCc1cccs1)C1CCN(S(=O)(=O)c2cccc3cccnc23)CC1`, the activity change, negative = inhibition was 3.4%. Compound `CCN(CCNC(=O)CN(C)S(=O)(=O)c1cccc2nsnc12)c1ccccc1` has an activity change, negative = inhibition of -59.9%. For `CCCCN(CCCC)c1ccc(C(=O)c2ccccc2C(=O)O)c(O)c1`, the activity change, negative = inhibition was -56.2%. `Cc1ccc(N=c2oc3cc(O)ccc3cc2C(N)=O)cc1` was tested, and the activity change, negative = inhibition was -84.9%. `CC/C(=N\NC(=O)CCC(=O)NCc1ccccc1)c1ccc(O)cc1` was tested, and the activity change, negative = inhibition was -98.7%. For `Cc1nn(C)c(C)c1Sc1ccccc1N`, the activity change, negative = inhibition was -14.3%. With `Cc1nc(N2CCN(c3ccccc3)CC2)[nH]c(=O)c1C` the activity change, negative = inhibition was -42.3%. For `Nc1ccc2oc(=O)c(-c3ccccc3)cc2c1`, the activity change, negative = inhibition was -86.7%. For `Cc1ccc(N2CCN(C(=O)N3CCCC3)CC2)cc1C`, the activity change, negative = inhibition was -10.1%. Work on `COc1cccc(CNc2nc3ccccc3n2CCN2CCCCC2)c1OC` yielded an activity change, negative = inhibition of -11.4%. `Cn1ccnc1SCc1cccc([N+](=O)[O-])c1` showed an activity change, negative = inhibition of 7.58%. For `COc1cc(/C=C2\SC(=S)N(NC(C)=O)C2=O)ccc1OC(=O)c1ccco1`, the activity change, negative = inhibition was -26.5%. With `Cc1cc(NC(=O)c2ccco2)sc1C` the activity change, negative = inhibition was -98.7%. With `COc1ccc(S(=O)(=O)N2Cc3ccccc3CC2C(=O)Nc2ccc(O)cc2)cc1OC` (configuration not stated) the activity change, negative = inhibition was 349%. Work on `CSc1cccc(NC(=O)c2ccco2)c1` yielded an activity change, negative = inhibition of -98.6%. `COc1ccc(SCCc2ccncc2)cc1` gave an activity change, negative = inhibition of -20.1%. For `O=C(C1CCC1)N1CCN(c2ccc(Cl)cc2)CC1`, the activity change, negative = inhibition was -43.9%. `CCCC(=O)N1c2ccc(-c3csc(N)n3)cc2CC1C` (configuration not stated) gave an activity change, negative = inhibition of -16.4%. Work on `Cc1cc(N/N=C/c2ccco2)c2ccccc2n1` yielded an activity change, negative = inhibition of -3.59%. `Cc1cc(N/N=C/c2ccccc2F)c2ccccc2n1` gave an activity change, negative = inhibition of -22.6%. With `CC(=O)N1CCN=C1SCc1ccc(Cl)cc1` the activity change, negative = inhibition was -8.99%. For `S=c1[nH]ncn1/N=C/c1ccccc1`, the activity change, negative = inhibition was -73%. Work on `O=C(Cn1cnc2ccccc21)N/N=C/c1ccccn1` yielded an activity change, negative = inhibition of 0.505%. For `COc1ccc(NC(=O)Nc2ccc3nccnc3c2)cc1`, the activity change, negative = inhibition was 105%. `Cc1oc(C(=O)Nc2ccc(C(=O)O)cc2)cc1COc1ccccc1` gave an activity change, negative = inhibition of -25.3%. For `Cc1ccc(N(C(=O)c2ccc(Br)o2)C2C=CS(=O)(=O)C2)cc1` (configuration not stated), the activity change, negative = inhibition was -13.3%. `CC1=C(C)CS(=O)N(S(=O)(=O)c2ccccc2)C1` (configuration not stated) gave an activity change, negative = inhibition of -41.8%. `O=C(Cc1c(C(=O)O)[nH]c2ccccc12)NCCN1CCN(c2cccc(Cl)c2)CC1` showed an activity change, negative = inhibition of -54.4%. For `O=C(NCCN1CCN(c2ccccc2)CC1)c1cccc(Cl)c1`, the activity change, negative = inhibition was -76.5%. With `CC(C)CN(CC(C)C)c1nnc(N)s1` the activity change, negative = inhibition was 16.8%. With `O=C(Nc1nc2ccc(S(=O)(=O)N3CCCCC3)cc2s1)c1ccncc1` the activity change, negative = inhibition was -6.5%. For `Cc1cccc(-c2n[nH]c(=S)n2/N=C/C=C/c2ccco2)c1`, the activity change, negative = inhibition was -98%. For `COc1c(/C=N/Nc2ccc(C(=O)O)cc2)c(CCN(C)C(C)=O)cc2c1OCO2`, the activity change, negative = inhibition was -95.6%. Compound `CC1CN(c2ccccc2)NC1=O` (configuration not stated) has an activity change, negative = inhibition of 23.1%. With `O=C(NCc1cccs1)c1nc2c(nnn2Cc2ccccc2Cl)c(=O)[nH]1` the activity change, negative = inhibition was -7.82%. `COc1cc(OC)cc(-c2cn[nH]c2N)c1` showed an activity change, negative = inhibition of -60.4%. For `Cc1n[nH]c(C)c1Sc1ccccc1N`, the activity change, negative = inhibition was 54.6%. For `Cc1ccc(N=Nc2c(N)[nH]n3c(=O)cc(C)nc23)cc1`, the activity change, negative = inhibition was -55.4%. `Cc1nc(NS(=O)(=O)c2ccccc2C)c2c3c(sc2n1)CCC3` was tested, and the activity change, negative = inhibition was -0.709%.

Source: PubChem BioAssay AID493248 (Broad Institute, 2011)
